Laboratory results as given in the supplement of paper PMC10849652.
Targets with a hit are over-represented here; the source holds about 8,800 in all. About 0.5% of all pairs of compound and target were hits.

What was measured:
Test in all cases: log2 fold change, soluble protein after heating vs DMSO (PISA); higher = thermal stabilisation; K562 lysate, 10 uM; active = over 0.2 and 3.5 SD of the protein, either way, in both replicates (recomputed)
[1] = compound: CN1CC[C@H](c2c(O)cc(O)c3c(=O)cc(-c4ccccc4Cl)oc23)[C@H](O)C1 [alvocidib]
Procedure, shortened: (§1)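 A 30 min treatment with 10 μM compound was applied to crude K562 extract at 1 mg/mL protein in PBS pH 7.4 with 1 mM MgCl2. Heating for 3 min spanned 48°C-58°C, after which aliquots were pooled, adjusted to 0.5% NP-40 at 4°C and spun at 21,000xg for 90 min. TMTpro 16plex LC-MS/MS of the supernatant, with channel sums equalised, gave values recorded as log-two fold change in thermal stability against solvent controls, from duplicates.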

[2] = compound: CN1CCc2c(c3ccccc3n2Cc2ccc(C(=O)NO)cc2)C1 [Tubastatin A]
Procedure, shortened: as §1

[3] = compound: CNC(=O)C1=CC=CC=C1NC2=NC(=NC=C2Cl)NC3=C(C=C(C=C3)N4CCOCC4)OC
Procedure, shortened: as §1

[4] = compound: CNC(=O)c1ccc(Nc2ncc(C(F)(F)F)c(NCc3nccnc3N(C)S(C)(=O)=O)n2)cc1 [defactinib]
Procedure, shortened: as §1

[5] = compound: CNc1nc(-c2ccc3c(N)n[nH]c3c2)cc(N2C[C@@H](C(=O)NC3CCCCC3)CC[C@H]2C)n1
Procedure, shortened: as §1

[6] = compound: COC(=O)N[C@@H](C)CNc1nccc(-c2cn(C(C)C)nc2-c2cc(Cl)cc(NS(C)(=O)=O)c2F)n1 [encorafenib]
Procedure, shortened: as §1

[7] = compound: COC(=O)[C@H](CCSC)NC(=O)C1=C(C=C(C=C1)NC[C@H](CS)N)C2=CC=CC=C2
Procedure, shortened: as §1

[8] = compound: COc1cc(Nc2ncc3c(n2)-c2ccc(Cl)cc2C(c2c(F)cccc2OC)=NC3)ccc1C(=O)O [alisertib]
Procedure, shortened: as §1

[9] = compound: COc1cc2nc(-c3cc(F)ccc3O)nc(N[C@@H]3CNC[C@H]3C(C)(C)O)c2cc1OC
Procedure, shortened: as §1

[10] = compound: COc1cc2ncnc(Nc3ccc(F)c(Cl)c3)c2cc1OCCCN1CCOCC1 [gefitinib]
Procedure, shortened: as §1

Measured: log2 fold change

ACOX1 isoform 2 (UniProt Q15067)
Sequence of UniProt Q15067 (Q15067 whole entry, looked up): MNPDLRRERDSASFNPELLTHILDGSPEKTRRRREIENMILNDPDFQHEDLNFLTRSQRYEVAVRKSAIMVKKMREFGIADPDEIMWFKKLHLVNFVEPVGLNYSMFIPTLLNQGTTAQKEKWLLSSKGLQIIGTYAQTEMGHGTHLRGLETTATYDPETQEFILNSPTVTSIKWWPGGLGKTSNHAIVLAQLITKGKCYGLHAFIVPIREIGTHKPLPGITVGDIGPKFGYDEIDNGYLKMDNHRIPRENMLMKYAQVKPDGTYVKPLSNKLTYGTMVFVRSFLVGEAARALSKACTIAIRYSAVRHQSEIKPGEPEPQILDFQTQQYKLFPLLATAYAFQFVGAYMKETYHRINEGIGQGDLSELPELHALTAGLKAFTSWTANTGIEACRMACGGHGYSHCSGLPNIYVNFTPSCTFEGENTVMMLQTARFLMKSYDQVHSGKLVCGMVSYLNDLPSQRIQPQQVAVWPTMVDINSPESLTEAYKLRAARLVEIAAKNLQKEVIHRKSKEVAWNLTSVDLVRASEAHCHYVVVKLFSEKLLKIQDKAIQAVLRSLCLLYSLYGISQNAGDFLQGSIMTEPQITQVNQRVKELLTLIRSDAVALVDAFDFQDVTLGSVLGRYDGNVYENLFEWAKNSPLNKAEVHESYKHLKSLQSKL
inactive: [1] -0.049 | [2] 0.041 | [3] 0.012 | [4] 0.012 | [5] 0.017 | [6] -0.015 | [8] 0 | [9] 0.01 | [10] 0.018
active: [7] -0.255

AKAP8 (UniProt O43823)
inactive: [1] -0.031 | [2] -0.038 | [3] -0.059 | [4] -0.001 | [5] -0.073 | [6] 0.072 | [7] -0.098 | [8] 0.02 | [9] 0.058 | [10] -0.042

APEX1 (UniProt P27695)
inactive: [1] 0.13 | [2] -0.07 | [3] 0.006 | [4] 0.023 | [5] 0.038 | [6] -0.024 | [7] 0.076 | [8] 0 | [9] -0.019 | [10] -0.064

AP3D1 isoform 5 (UniProt O14617)
inactive: [1] -0.02 | [2] -0.048 | [3] 0.018 | [4] 0.033 | [5] 0.03 | [6] 0.026 | [7] -0.028 | [8] -0.009 | [9] 0.004 | [10] -0.014

ACTBL2 (UniProt Q562R1)
inactive: [1] -0.083 | [2] -0.111 | [3] -0.01 | [4] 0.093 | [5] -0.008 | [6] -0.226 | [7] 0.005 | [8] -0.273 | [9] 0.009 | [10] -0.223

AKAP11 (UniProt Q9UKA4)
inactive: [1] 0.032 | [2] 0.026 | [3] 0.001 | [4] 0.093 | [5] -0.01 | [6] -0.03 | [7] 0.144 | [8] -0.022 | [9] -0.119 | [10] -0.114

AHCYL1 (UniProt O43865)
inactive: [1] 0.025 | [2] -0.096 | [3] 0.051 | [4] 0.06 | [5] 0.037 | [6] 0.01 | [7] 0.009 | [8] -0.041 | [9] -0.003 | [10] -0.012

ABCF3 (UniProt Q9NUQ8)
Sequence of UniProt Q9NUQ8 (Q9NUQ8 whole entry, looked up): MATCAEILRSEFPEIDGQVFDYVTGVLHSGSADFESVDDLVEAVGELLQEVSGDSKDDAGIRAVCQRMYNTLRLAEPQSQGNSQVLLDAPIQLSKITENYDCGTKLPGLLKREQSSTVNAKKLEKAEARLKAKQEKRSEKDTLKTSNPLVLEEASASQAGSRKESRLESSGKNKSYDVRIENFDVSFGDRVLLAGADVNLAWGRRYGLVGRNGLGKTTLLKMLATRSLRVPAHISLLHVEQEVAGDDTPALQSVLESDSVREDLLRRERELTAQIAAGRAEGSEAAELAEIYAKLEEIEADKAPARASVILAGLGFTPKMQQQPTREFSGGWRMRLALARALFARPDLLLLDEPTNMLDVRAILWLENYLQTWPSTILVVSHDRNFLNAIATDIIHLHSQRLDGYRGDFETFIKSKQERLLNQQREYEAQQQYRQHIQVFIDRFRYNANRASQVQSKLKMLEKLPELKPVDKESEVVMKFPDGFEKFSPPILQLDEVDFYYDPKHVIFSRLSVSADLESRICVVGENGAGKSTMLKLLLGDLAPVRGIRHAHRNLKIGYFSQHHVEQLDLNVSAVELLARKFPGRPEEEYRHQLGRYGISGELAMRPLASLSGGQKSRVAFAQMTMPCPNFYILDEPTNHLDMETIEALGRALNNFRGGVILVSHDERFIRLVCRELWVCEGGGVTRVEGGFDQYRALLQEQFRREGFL
inactive: [1] 0.013 | [2] -0.172 | [3] 0.029 | [4] -0.01 | [5] -0.01 | [6] -0.031 | [7] 0.11 | [8] 0.004 | [9] -0.003 | [10] -0.006

AGO4 (UniProt Q9HCK5)
inactive: [1] -0.013 | [2] -0.003 | [3] 0.003 | [4] -0.027 | [6] 0.025 | [7] -0.092 | [8] -0.008 | [9] 0.037 | [10] -0.015
active: [5] -0.214

ARHGEF2 (UniProt Q92974)
inactive: [1] -0.009 | [2] -0.081 | [3] 0.047 | [4] -0.004 | [5] 0.058 | [6] 0.07 | [7] 0.071 | [8] 0.018 | [9] -0.005 | [10] 0.007

ACAA1 (UniProt P09110)
inactive: [1] -0.027 | [2] 0.043 | [3] 0.008 | [4] 0.008 | [5] 0.093 | [6] -0.021 | [7] 0.012 | [8] -0.035 | [9] 0.01 | [10] 0.015

AGPAT1 (UniProt Q99943)
inactive: [1] -0.002 | [2] -0.015 | [3] 0.052 | [4] -0.007 | [5] -0.033 | [6] 0.075 | [7] -0.016 | [8] -0.015 | [9] -0.232 | [10] 0.028

ALDH1A1 (UniProt P00352)
inactive: [1] 0.06 | [2] -0.004 | [3] 0.004 | [4] -0.007 | [5] -0.037 | [6] -0.009 | [7] -0.043 | [8] 0.01 | [9] -0.001 | [10] -0.017

AK2 (UniProt P54819)
inactive: [1] -0.003 | [2] 0.05 | [3] -0.019 | [4] 0.016 | [5] 0.033 | [6] -0.025 | [7] -0.018 | [8] 0.008 | [9] -0.025 | [10] 0.019

AGL (UniProt P35573)
Sequence of UniProt P35573 (P35573 whole entry, looked up): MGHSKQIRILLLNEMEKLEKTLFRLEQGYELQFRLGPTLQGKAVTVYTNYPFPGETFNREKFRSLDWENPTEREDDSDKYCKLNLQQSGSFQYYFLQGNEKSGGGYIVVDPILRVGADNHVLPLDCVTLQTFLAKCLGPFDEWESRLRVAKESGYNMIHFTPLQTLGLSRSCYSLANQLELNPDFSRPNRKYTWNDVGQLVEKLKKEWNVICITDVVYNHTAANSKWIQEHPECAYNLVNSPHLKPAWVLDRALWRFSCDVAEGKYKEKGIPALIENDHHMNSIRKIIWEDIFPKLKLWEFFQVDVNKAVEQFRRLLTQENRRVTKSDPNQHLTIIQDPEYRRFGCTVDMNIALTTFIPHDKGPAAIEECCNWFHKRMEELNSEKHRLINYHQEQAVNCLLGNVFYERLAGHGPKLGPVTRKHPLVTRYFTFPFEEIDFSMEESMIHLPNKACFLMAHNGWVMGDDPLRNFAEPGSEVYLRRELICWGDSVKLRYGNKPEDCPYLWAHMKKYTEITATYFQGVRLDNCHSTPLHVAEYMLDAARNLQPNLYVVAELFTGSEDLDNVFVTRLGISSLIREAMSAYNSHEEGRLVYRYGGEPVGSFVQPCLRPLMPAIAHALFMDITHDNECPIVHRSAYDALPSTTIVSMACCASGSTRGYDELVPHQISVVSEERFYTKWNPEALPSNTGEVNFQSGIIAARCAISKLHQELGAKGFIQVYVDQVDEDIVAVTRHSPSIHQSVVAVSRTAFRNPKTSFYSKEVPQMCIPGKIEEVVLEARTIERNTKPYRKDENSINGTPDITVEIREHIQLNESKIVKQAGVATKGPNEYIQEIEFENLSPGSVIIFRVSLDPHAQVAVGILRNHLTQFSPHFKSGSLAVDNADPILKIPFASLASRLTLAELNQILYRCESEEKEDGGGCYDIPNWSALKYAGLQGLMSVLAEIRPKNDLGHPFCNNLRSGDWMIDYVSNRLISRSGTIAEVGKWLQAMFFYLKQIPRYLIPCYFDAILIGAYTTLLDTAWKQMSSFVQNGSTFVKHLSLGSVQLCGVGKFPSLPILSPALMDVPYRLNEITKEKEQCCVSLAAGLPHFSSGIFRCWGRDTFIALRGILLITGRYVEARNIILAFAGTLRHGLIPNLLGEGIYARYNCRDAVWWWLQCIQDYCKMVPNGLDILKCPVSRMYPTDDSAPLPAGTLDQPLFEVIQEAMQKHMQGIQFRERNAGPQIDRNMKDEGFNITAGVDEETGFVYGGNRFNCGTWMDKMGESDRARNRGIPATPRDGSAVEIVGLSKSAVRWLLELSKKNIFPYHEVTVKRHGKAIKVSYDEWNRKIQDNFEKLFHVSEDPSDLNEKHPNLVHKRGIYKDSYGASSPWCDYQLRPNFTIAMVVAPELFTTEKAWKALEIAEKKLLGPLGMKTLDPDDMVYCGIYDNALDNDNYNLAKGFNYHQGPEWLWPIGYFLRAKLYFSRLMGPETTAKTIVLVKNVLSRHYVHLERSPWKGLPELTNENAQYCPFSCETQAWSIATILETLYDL
inactive: [1] 0.046 | [2] -0.099 | [3] 0.014 | [4] 0.024 | [5] -0.002 | [6] 0.008 | [7] 0.178 | [8] -0.004 | [9] -0.012 | [10] -0.007

ARMCX3 (UniProt Q9UH62)
inactive: [1] 0.022 | [2] -0.061 | [3] -0.018 | [4] 0.017 | [5] 0.026 | [6] -0.006 | [7] 0.015 | [8] 0.055 | [9] 0.042 | [10] -0.053

ANKRD54 (UniProt Q6NXT1)
Sequence of UniProt Q6NXT1 (Q6NXT1 whole entry, looked up): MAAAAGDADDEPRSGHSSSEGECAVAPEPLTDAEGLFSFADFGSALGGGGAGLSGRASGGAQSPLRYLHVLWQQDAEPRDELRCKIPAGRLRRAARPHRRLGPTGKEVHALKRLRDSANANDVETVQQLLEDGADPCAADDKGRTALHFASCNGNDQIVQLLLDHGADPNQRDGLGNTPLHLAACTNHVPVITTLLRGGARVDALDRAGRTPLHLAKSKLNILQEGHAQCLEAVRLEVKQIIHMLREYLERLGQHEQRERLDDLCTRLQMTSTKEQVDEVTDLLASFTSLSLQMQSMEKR
inactive: [1] -0.019 | [2] -0.095 | [3] 0.121 | [4] 0.022 | [5] 0.042 | [6] 0.082 | [7] -0.147 | [8] 0.006 | [9] -0.011 | [10] 0.002

AKR1B1 (UniProt P15121)
inactive: [1] 0.033 | [2] 0.023 | [3] -0.003 | [4] -0.01 | [5] -0.072 | [6] 0.019 | [7] 0.009 | [8] 0.015 | [9] -0.008 | [10] -0.016

ARL15 (UniProt Q9NXU5)
inactive: [1] 0.177 | [2] -0.002 | [3] -0.013 | [4] -0.013 | [5] -0.021 | [6] 0.037 | [7] -0.211 | [8] 0.005 | [9] 0 | [10] -0.057

ANAPC7 (UniProt Q9UJX3)
Sequence of UniProt Q9UJX3 (Q9UJX3 whole entry, looked up): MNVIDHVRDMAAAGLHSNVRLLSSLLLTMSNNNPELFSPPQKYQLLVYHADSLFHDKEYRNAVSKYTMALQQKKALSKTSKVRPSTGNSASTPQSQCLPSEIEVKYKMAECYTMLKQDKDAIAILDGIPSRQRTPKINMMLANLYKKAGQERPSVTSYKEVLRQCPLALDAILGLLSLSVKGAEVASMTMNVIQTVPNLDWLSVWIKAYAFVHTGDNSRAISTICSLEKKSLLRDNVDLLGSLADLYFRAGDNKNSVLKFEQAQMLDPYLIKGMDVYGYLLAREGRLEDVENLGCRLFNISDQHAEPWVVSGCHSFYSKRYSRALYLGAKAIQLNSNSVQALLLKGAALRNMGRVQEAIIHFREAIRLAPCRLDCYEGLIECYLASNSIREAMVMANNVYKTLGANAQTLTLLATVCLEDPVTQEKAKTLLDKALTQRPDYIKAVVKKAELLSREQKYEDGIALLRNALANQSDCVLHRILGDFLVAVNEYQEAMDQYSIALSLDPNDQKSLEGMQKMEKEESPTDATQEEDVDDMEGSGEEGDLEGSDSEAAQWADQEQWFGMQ
inactive: [1] 0.011 | [2] -0.1 | [3] 0.036 | [4] 0.014 | [5] -0.03 | [6] 0.026 | [7] 0.002 | [8] -0.001 | [9] 0.005 | [10] 0.017

APOB (UniProt P04114)
inactive: [1] -0.078 | [2] 0.099 | [3] -0.021 | [4] -0.04 | [5] 0.264 | [6] -0.008 | [7] 0.003 | [8] -0.024 | [9] 0.023 | [10] 0.014

ABHD12 isoform 2 (UniProt Q8N2K0)
Sequence of UniProt Q8N2K0 (Q8N2K0 whole entry, looked up): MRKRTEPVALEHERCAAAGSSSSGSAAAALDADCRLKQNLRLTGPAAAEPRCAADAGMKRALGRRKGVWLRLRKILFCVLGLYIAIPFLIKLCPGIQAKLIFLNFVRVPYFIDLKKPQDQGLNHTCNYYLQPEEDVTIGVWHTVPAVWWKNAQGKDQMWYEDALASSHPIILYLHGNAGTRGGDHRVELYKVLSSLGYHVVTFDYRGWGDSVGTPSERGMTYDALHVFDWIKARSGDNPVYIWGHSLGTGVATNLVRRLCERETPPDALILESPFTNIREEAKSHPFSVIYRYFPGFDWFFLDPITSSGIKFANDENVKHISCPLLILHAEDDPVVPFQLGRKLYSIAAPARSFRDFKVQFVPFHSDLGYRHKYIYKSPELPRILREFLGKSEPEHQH
inactive: [1] 0.02 | [2] 0.001 | [3] 0.039 | [4] -0.004 | [5] 0.003 | [6] 0.046 | [7] -0.018 | [8] -0.031 | [9] -0.03 | [10] -0.045

ARHGAP21 (UniProt Q5T5U3)
inactive: [1] 0.032 | [2] 0.008 | [3] 0.03 | [4] 0.015 | [5] 0.056 | [6] 0.079 | [7] 0.101 | [8] -0.023 | [9] -0.007 | [10] -0.095

ARMC6 (UniProt Q6NXE6)
inactive: [1] 0 | [2] -0.171 | [3] 0 | [4] -0.003 | [5] -0.103 | [6] 0.037 | [8] 0.005 | [9] -0.014 | [10] 0.041
active: [7] 0.234

ANKRD30B (UniProt Q9BXX2)
inactive: [1] -0.307 | [2] 0.007 | [3] -0.01 | [4] -0.155 | [5] 0.284 | [6] -0.113 | [7] 0.164 | [8] -0.002 | [9] -0.067 | [10] -0.036

AIMP2 (UniProt Q13155)
inactive: [1] 0.037 | [2] -0.11 | [3] 0.006 | [4] -0.01 | [5] -0.007 | [6] -0.02 | [7] 0.093 | [8] 0.011 | [9] -0.028 | [10] -0.088

AMDHD2 isoform 3 (UniProt Q9Y303)
inactive: [1] -0.016 | [2] 0 | [3] 0.018 | [4] 0.014 | [5] 0.018 | [6] -0.028 | [7] 0.1 | [8] 0.023 | [9] -0.013 | [10] 0.034

APOBEC3C (UniProt Q9NRW3)
inactive: [1] -0.019 | [2] -0.121 | [3] 0.018 | [4] 0.013 | [5] -0.007 | [6] 0.047 | [7] -0.067 | [8] 0.009 | [9] 0.003 | [10] -0.005

ACACA isoform 4 (UniProt Q13085)
inactive: [1] 0.016 | [2] -0.115 | [3] -0.011 | [4] -0.008 | [5] -0.02 | [6] 0.032 | [7] -0.16 | [8] 0.014 | [9] 0 | [10] -0.004

AP1G2 (UniProt O75843)
Sequence of UniProt O75843 (O75843 whole entry, looked up): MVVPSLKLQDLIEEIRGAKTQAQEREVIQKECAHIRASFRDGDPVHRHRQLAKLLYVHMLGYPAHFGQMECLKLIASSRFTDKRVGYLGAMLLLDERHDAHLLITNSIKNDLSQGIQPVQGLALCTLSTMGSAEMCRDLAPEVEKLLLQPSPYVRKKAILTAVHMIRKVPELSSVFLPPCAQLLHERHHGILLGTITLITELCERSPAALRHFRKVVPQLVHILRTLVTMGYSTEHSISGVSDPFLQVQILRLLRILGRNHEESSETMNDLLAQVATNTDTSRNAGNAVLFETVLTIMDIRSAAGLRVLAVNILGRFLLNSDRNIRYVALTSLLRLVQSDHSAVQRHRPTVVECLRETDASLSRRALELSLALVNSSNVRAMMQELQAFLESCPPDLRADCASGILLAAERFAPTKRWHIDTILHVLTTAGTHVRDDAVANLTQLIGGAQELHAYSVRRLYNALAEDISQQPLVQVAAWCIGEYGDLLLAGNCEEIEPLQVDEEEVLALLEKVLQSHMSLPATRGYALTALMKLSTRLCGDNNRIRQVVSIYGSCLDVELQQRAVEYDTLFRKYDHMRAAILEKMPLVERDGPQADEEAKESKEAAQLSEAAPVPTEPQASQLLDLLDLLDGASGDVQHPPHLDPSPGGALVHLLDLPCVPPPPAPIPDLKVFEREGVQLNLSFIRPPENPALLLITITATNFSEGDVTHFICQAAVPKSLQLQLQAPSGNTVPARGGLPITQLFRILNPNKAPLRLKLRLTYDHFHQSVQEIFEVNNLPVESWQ
inactive: [1] 0.04 | [2] -0.099 | [3] 0.068 | [4] -0.006 | [5] 0.036 | [6] -0.03 | [7] -0.015 | [8] 0.037 | [9] 0.056 | [10] 0.03
